Laboratory results from PubChem BioAssay AID1159580 (chemical genetic matrix, 2015).
Values joined by “and” are separate entries in the source; they are usually repeats but may differ in a detail not shown here. Identical values can stand only once. Hit rate of the full screen: of about 5,500 compounds, about 2,000 (36%) were called active. Another 18% or so got no clear call; they are omitted. Rule as the data show it: active = normalized growth mostly below about 0.91 (no sharp cut-off); inconclusive = no clear call, values can overlap the other calls; inactive = mostly above about 0.92. Some of the results follow.

Assay: chemical genetic growth profiling, strain panel (AID 1159580);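 also: tested at 20 µM; growth read once vehicle control cultures reached saturation at 30 °C; 1 = growth at the plate median or of vehicle wells; lower values mean less growth of the strain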
Settings: S. cerevisiae deletion strains, growth OD

Measured: normalized growth

CC(C)NCC(O)COc1cccc2[nH]ccc12 (centres undefined)
inactive: locus YAL013W, strain DEP1, stronger effect = lower value 1 and 0.99 | locus YAL021C, strain ccr4, stronger effect = lower value 1.01 | locus YAL026C, strain drs2, stronger effect = lower value 0.986 | locus YAL030W, strain snc1, stronger effect = lower value 0.982 | locus YAL040C, strain CLN3, stronger effect = lower value 0.983 and 0.988 | locus YBL061C, strain skt5, stronger effect = lower value 0.977 | locus YBR009C, strain hhf1, stronger effect = lower value 0.983 | locus YBR021W, strain FUR4, stronger effect = lower value 1.02 | locus YBR023C, strain chs3, stronger effect = lower value 0.979 | locus YBR171W, strain sec66, stronger effect = lower value 0.979 | locus YBR229C, strain ROT2, stronger effect = lower value 0.999 | locus YBR231C, strain swc5, stronger effect = lower value 0.986 | locus YBR279W, strain paf1, stronger effect = lower value 0.992 | locus YCL011C, strain gbp2, stronger effect = lower value 0.98 | locus YCL016C, strain dcc1, stronger effect = lower value 0.981 | locus YCL029C, strain bik1, stronger effect = lower value 0.993 | locus YCL061C, strain MRC1 (second series), stronger effect = lower value 0.998 and 0.999 | locus YCL061C, strain MRC1, stronger effect = lower value 0.984 | locus YCL069W, strain vba3, stronger effect = lower value 0.983 | locus YCR088W, strain abp1, stronger effect = lower value 0.983 | locus YDL005C, strain med2, stronger effect = lower value 0.988 | locus YDL035C, strain GPR1, stronger effect = lower value 0.993 | locus YDL040C, strain nat1, stronger effect = lower value 0.986 | locus YDL074C, strain BRE1, stronger effect = lower value 1 | locus YDL101C, strain DUN1, stronger effect = lower value 0.988 | locus YDL134C, strain PPH21, stronger effect = lower value 0.989 | locus YDL185W, strain tfp1, stronger effect = lower value 0.947 | locus YDL192W, strain arf1, stronger effect = lower value 0.974 | locus YDR001C, strain nth1, stronger effect = lower value 0.974 | locus YDR069C, strain doa4, stronger effect = lower value 0.976 | locus YDR101C, strain arx1, stronger effect = lower value 0.983 | locus YDR137W, strain rgp1, stronger effect = lower value 0.975 | locus YDR150W, strain NUM1, stronger effect = lower value 1 and 0.997 | locus YDR159W, strain sac3, stronger effect = lower value 0.955 | locus YDR162C, strain NBP2, stronger effect = lower value 0.995 | locus YDR195W, strain ref2 0.927 | locus YDR297W, strain sur2, stronger effect = lower value 0.988 | locus YDR318W, strain mcm21, stronger effect = lower value 0.977 | locus YDR334W, strain swr1, stronger effect = lower value 0.978 | locus YDR335W, strain msn5, stronger effect = lower value 0.983 | locus YDR363W, strain ESC2, stronger effect = lower value 0.991 and 0.993 | locus YDR388W, stronger effect = lower value 0.979 | locus YDR392W, strain spt3, stronger effect = lower value 0.902 | locus YDR502C, strain sam2, stronger effect = lower value 0.986 | locus YEL003W, strain gim4, stronger effect = lower value 0.988 | locus YEL037C, strain rad23, stronger effect = lower value 1.01 | locus YEL061C, strain CIN8 (second series), stronger effect = lower value 0.972 | locus YEL061C, strain CIN8, stronger effect = lower value 0.997 | locus YER002W, strain NOP16, stronger effect = lower value 0.987 and 1.02 | locus YER015W, strain faa2, stronger effect = lower value 0.989 | locus YER016W, strain bim1, stronger effect = lower value 0.979 | locus YER110C, stronger effect = lower value 0.978 | locus YER111C, strain swi4, stronger effect = lower value 0.983 | locus YER155C, strain BEM2 (second series), stronger effect = lower value 0.97 | locus YER155C, strain BEM2, stronger effect = lower value 0.994 | locus YER167W, strain BCK2, stronger effect = lower value 0.991 | locus YFR010W, strain ubp6, stronger effect = lower value 0.961 | locus YGL078C, strain dbp3, stronger effect = lower value 0.99 | locus YGL086W, strain mad1, stronger effect = lower value 0.999 | locus YGL167C, strain pmr1, stronger effect = lower value 0.976 | locus YGL173C, strain kem1, stronger effect = lower value 0.989 | locus YGL227W, strain vid30, stronger effect = lower value 0.977 | locus YGL240W, strain doc1, stronger effect = lower value 0.986 | locus YGL248W, strain PDE1, stronger effect = lower value 0.997 | locus YGL253W, strain hxk2, stronger effect = lower value 0.981 | locus YGR078C, strain PAC10, stronger effect = lower value 0.993 and 1.01 | locus YGR135W, strain pre9, stronger effect = lower value 0.989 | locus YGR229C, strain SMI1, stronger effect = lower value 1.01 | locus YGR252W, strain gcn5, stronger effect = lower value 1.16 | locus YHR013C, strain ard1, stronger effect = lower value 0.943 | locus YHR027C, strain rpn1, stronger effect = lower value 0.986 | locus YHR030C, strain SLT2, stronger effect = lower value 0.99 and 0.988 | locus YHR079C, strain IRE1 (second series), stronger effect = lower value 0.977 | locus YHR079C, strain IRE1, stronger effect = lower value 0.977 | locus YHR094C, strain hxt1, stronger effect = lower value 0.977 | locus YHR129C, strain ARP1, stronger effect = lower value 1 | locus YHR142W, strain chs7, stronger effect = lower value 0.997 | locus YHR200W, strain rpn10, stronger effect = lower value 0.978 | locus YIL066C, strain RNR3, stronger effect = lower value 0.999 | locus YIR030C, strain dcg1, stronger effect = lower value 0.991 | locus YJL092W, strain hpr5, stronger effect = lower value 0.979 | locus YJL095W, strain BCK1 (second series), stronger effect = lower value 0.984 | locus YJL095W, strain BCK1, stronger effect = lower value 1.01 and 0.997 | locus YJL115W, strain asf1, stronger effect = lower value 0.975 | locus YJL129C, strain trk1, stronger effect = lower value 0.997 | locus YJL134W, strain LCB3, stronger effect = lower value 0.984 | locus YJL154C, strain vps35, stronger effect = lower value 0.98 | locus YJL164C, strain tpk1, stronger effect = lower value 1 | locus YJL166W, strain qcr8, stronger effect = lower value 1.01 | locus YJL168C, strain set2, stronger effect = lower value 0.983 | locus YJL187C, strain SWE1 (second series), stronger effect = lower value 0.987 | locus YJL187C, strain SWE1, stronger effect = lower value 0.985 | locus YJR043C, strain POL32, stronger effect = lower value 1 | locus YJR066W, strain TOR1, stronger effect = lower value 0.94
